# Measured values published in PubChem BioAssay (Tox21).
# Values without a mark were called inactive. Results filed as inconclusive are left out. Where a call stands in place of a potency, no number is given. Calls of active or inactive are those of the source. The call rests on the fitted dose curve; in most records, active means well fitted curve in the direction sought with a large enough effect in the repeat runs; inconclusive means weak or mixed curves; inactive means no such curve, though single readings can be large; an effect the other way counts as inactive or inconclusive.
# How the values were obtained:
# [1] = Human pregnane X receptor (PXR) small molecule agonists, qHTS cell viability counter screen (AID 1346977); further: nearly all actives have a fitted effect of over 50% in size; further: potency means the concentration at half of the fitted maximal effect
# Outline: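 Tox21 qHTS format; PXR-Luc HepG2, 2,000/well, charcoal-stripped FBS 5%. Cpd exposure 24hr. Read: CellTiter-Fluor fluorescence, multiplexed with luciferase.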
# [2] = Caspase-3/7 induction in HepG2 cells by small molecules, qHTS assay (AID 1346978); further: nearly all actives have a fitted effect of over 15% in size; further: potency means the concentration at half of the fitted maximal effect
# Outline: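 Wild-type HepG2 cells, 2,000/well, settled 5 hr at 37 C and 5% CO2, then compound-treated for 17 hr; caspase-3/7 activity read by luminescent Caspase-Glo 3/7 after 30 min at room temperature.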
# [3] = Caspase-3/7 induction in CHO-K1 cells by small molecules, qHTS cell viability counter screen (AID 1346979); further: nearly all actives have a fitted effect of over 35% in size; further: potency means the concentration at half of the fitted maximal effect
# Outline: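 CellTiter-Fluor viability check, qHTS format: wild-type CHO-K1, 16hr compound treatment, 1hr reagent incubation, fluorescence read.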
# [4] = Caspase-3/7 induction in CHO-K1 cells by small molecules, qHTS assay (AID 1346980); further: nearly all actives have a fitted effect of over 15% in size; further: potency means the concentration at half of the fitted maximal effect
# Outline: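 Wild-type CHO-K1 cells exposed to compounds for 17hr at 37 C, 5% CO2. Caspase-3/7 activity then measured by Caspase-Glo 3/7 luminescence after 30min at room temperature.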
# [5] = biological target: Nuclear receptor subfamily 1 group I member 2 (Homo sapiens) (UniProt O75469); assay: Human pregnane X receptor (PXR) small molecule agonists, qHTS assay (AID 1346982); further: nearly all actives have a fitted effect of over 35% in size; further: potency means the concentration at half of the fitted maximal effect
# Outline: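 Cells: HepG2 stably carrying PXR-Luc. Medium held 5% charcoal-stripped FBS. Compounds in DMSO added after 5 hr plating, incubated 24 hr, then luminescence quantified with ONE-Glo.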
# [6] = biological target: Nuclear receptor subfamily 1 group I member 2 (Homo sapiens) (UniProt O75469); assay: CYP3A4 induction through human pregnane X receptor (PXR) by small molecules, qHTS assay (AID 1346984); further: nearly all actives have a fitted effect of over 40% in size
# Outline: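 Quantitative HTS in DPX-2 cells, i.e. HepG2 transfected with PXR response element and CYP3A4-promoter luciferase. Compounds in DMSO incubated 24hr at 37C; then P450-Glo CYP3A4 substrate, 3uM final, 3hr; One-Glo luminescence.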
# [7] = biological target: Nuclear receptor subfamily 1 group I member 2 (Homo sapiens) (UniProt O75469); assay: Human pregnane X receptor (PXR) activation by small molecules, qHTS assay (AID 1346985); further: nearly all actives have a fitted effect of over 40% in size; further: potency means the concentration at half of the fitted maximal effect
# Outline: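 DPX-2 cells (HepG2 co-transfected with a PXR response element and a CYP3A4-promoter luciferase construct) were seeded at 2,000 per well, rested 5 hr at 37C, then exposed to DMSO-dissolved compounds for 24 hr. Activation was read as luciferase luminescence.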
# [8] = biological target: Cytochrome P450 2D6 (Homo sapiens) (UniProt P10635); assay: Cytochrome P450 Family 2 Subfamily D Member 6 (CYP2D6) small molecule antagonists: luciferase reporter qHTS assay (AID 1671196); further: nearly all actives have a fitted effect of over 50% in size; further: potency means the concentration at half of the fitted maximal effect
# Outline: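 Enzyme and proluciferin substrate were first combined with test chemical for 10 min at room temperature. Adding NADPH regeneration solution started a 1 h reaction, stopped with luciferin detection reagent and read by luminescence 20 min later.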
# [9] = biological target: Cytochrome P450 2C19 (Homo sapiens) (UniProt P33261); assay: Cytochrome P450 Family 2 Subfamily C Member 19 (CYP2C19) small molecule antagonists: luciferase reporter qHTS assay (AID 1671197); further: nearly all actives have a fitted effect of over 65% in size; further: potency means the concentration at half of the fitted maximal effect
# Outline: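 CYP2C19 P450-Glo, 1536-well qHTS. Cpd + enzyme/proluciferin substrate 10 min RT; + NADPH regen, 37C 1 h; stop with luciferin detection reagent, 20 min RT, luminescence (RLU). Pos ctrl ketoconazole.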
# [10] = biological target: Cytochrome P450 2C9 (Homo sapiens) (UniProt P11712); assay: Cytochrome P450 Family 2 Subfamily C Member 9 (CYP2C9) small molecule antagonists: luciferase reporter qHTS assay (AID 1671198); further: nearly all actives have a fitted effect of over 50% in size; further: potency means the concentration at half of the fitted maximal effect
# Outline: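 P450-Glo proluciferin substrate with CYP2C9 enzyme; 10 min RT preincubation, then NADPH regeneration 1 h at 37C; luciferin detection reagent 20 min RT, luminescence in relative luminescence units.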
# [11] = Caspase-3/7 induction in HepG2 cells by small molecules, qHTS cell viability counter screen (AID 1346981); further: nearly all actives have a fitted effect of over 30% in size; further: potency means the concentration at half of the fitted maximal effect
# Outline: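 Cell viability is measured as a cytotoxicity counter screen alongside the Caspase-Glo 3/7 readout in identical wells. Wild-type HepG2 cells are treated with test compounds for 16 hr at 37 C before CellTiter-Fluor addition and a 1-hr incubation.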
# [12] = biological target: Cytochrome P450 1A2 (Homo sapiens) (UniProt P05177); assay: Cytochrome P450 Family 1 Subfamily A Member 2 (CYP1A2) small molecule antagonists: luciferase reporter qHTS assay (AID 1671199); further: nearly all actives have a fitted effect of over 50% in size; further: potency means the concentration at half of the fitted maximal effect
# Outline: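 Compounds were incubated with CYP1A2 and a luminogenic proluciferin substrate for 10 min at room temperature before the reaction was started with NADPH regeneration solution. After 1 h, detection reagent was added and light output, proportional to CYP activity, was recorded.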
# [13] = biological target: Voltage-gated inwardly rectifying potassium channel KCNH2 (Homo sapiens) (UniProt Q12809); assay: Human Ether-a-go-go-Related Gene (hERG) channel small molecule antagonists: fluorescence cell-based qHTS assay (AID 1671200); further: nearly all actives have a fitted effect of over 50% in size; further: potency means the concentration at half of the fitted maximal effect
# Outline: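 Kinetic two-minute fluorescence traces, sampled at 1 s, were collected following thallium stimulus of U2OS cells (1000 per well) that had been cultured overnight at 37 C and loaded with FluxOR II.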
# [14] = biological target: Cytochrome P450 3A4 (Homo sapiens) (UniProt P08684); assay: Cytochrome P450 Family 3 Subfamily A Member 4 (CYP3A4) small molecule antagonists: luciferase reporter qHTS assay (AID 1671201); further: nearly all actives have a fitted effect of over 50% in size; further: potency means the concentration at half of the fitted maximal effect
# Outline: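 Proluciferin-to-luciferin conversion by CYP3A4, NADPH-regenerated, 1 h RT; luminescence read as RLU. Ketoconazole as control.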
# [15] = biological target: Nuclear receptor subfamily 1 group I member 2 (Rattus norvegicus) (UniProt Q9R1A7); assay: Rat pregnane X receptor (rPXR) activation by small molecules, qHTS assay (AID 1346983); conditions: rPXR luciferase reporter cells, One-Glo luminescence, 24 h; max activation: stronger effect = higher value; further: nearly all actives have a fitted effect of over 20% in size
# Outline: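 Cell-based rPXR activation assay: rPXR cells, 2,000 per well, rested 5hr at 37 C, then exposed to compounds in DMSO for 24 hr at 37 C. Luciferase activity read by One-Glo luminescence after 30 min at room temperature.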
# Chain of Nuclear receptor subfamily 1 group I member 2 (Homo sapiens) (O75469 whole entry, looked up): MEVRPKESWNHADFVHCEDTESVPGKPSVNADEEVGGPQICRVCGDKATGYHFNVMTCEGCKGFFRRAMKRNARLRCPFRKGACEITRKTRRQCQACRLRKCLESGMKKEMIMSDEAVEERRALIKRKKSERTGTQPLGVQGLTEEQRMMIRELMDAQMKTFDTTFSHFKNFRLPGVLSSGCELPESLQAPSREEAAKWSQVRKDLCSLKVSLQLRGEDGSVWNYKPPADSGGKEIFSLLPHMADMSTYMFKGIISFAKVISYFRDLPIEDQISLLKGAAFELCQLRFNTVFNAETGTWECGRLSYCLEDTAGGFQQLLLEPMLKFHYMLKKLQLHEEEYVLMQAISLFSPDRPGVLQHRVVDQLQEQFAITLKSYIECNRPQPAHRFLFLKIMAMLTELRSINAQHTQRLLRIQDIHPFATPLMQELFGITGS
# Chain of Cytochrome P450 3A4 (Homo sapiens) (P08684 whole entry, looked up): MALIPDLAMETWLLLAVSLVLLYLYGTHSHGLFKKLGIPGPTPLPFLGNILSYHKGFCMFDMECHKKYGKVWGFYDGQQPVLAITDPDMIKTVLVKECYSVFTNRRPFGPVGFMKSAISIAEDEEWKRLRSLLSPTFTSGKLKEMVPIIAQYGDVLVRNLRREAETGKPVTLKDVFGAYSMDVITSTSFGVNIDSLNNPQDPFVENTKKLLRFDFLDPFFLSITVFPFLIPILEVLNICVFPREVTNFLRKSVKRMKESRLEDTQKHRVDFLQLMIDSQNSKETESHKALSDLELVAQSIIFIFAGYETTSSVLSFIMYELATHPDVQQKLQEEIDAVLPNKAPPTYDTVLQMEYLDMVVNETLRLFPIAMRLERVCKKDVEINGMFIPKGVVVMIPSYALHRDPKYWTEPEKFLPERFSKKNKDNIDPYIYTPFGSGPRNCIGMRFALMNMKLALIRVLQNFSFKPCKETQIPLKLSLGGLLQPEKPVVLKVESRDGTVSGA
# Chain of Cytochrome P450 2D6 (Homo sapiens) (P10635 whole entry, looked up): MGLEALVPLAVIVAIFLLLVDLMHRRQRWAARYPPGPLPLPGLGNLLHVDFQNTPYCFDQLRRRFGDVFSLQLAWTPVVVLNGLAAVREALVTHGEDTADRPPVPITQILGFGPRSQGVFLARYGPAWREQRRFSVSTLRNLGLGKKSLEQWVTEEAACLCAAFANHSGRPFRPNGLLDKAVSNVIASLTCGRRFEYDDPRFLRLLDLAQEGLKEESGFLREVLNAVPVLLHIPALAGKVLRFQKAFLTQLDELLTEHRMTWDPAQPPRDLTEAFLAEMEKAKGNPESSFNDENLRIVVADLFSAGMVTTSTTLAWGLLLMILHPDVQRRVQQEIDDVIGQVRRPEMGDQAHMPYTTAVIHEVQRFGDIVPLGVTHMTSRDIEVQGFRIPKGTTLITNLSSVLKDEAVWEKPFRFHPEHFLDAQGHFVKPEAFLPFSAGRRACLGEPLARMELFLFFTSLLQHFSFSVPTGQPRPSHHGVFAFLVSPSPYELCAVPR
# Chain of Cytochrome P450 1A2 (Homo sapiens) (P05177 whole entry, looked up): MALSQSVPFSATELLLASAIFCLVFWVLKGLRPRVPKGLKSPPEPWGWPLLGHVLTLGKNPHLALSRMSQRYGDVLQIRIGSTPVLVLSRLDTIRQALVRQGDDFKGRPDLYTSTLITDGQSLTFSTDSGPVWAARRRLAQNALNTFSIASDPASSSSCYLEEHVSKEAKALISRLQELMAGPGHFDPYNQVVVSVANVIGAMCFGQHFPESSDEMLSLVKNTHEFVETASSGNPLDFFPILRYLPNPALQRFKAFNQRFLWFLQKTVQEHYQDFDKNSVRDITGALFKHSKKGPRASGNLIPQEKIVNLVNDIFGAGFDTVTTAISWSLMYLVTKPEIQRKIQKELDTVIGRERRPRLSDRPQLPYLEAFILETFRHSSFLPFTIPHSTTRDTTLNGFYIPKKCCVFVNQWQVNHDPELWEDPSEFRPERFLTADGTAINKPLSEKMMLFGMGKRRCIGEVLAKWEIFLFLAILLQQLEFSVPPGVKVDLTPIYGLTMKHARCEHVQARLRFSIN
# Chain of Cytochrome P450 2C19 (Homo sapiens) (P33261 whole entry, looked up): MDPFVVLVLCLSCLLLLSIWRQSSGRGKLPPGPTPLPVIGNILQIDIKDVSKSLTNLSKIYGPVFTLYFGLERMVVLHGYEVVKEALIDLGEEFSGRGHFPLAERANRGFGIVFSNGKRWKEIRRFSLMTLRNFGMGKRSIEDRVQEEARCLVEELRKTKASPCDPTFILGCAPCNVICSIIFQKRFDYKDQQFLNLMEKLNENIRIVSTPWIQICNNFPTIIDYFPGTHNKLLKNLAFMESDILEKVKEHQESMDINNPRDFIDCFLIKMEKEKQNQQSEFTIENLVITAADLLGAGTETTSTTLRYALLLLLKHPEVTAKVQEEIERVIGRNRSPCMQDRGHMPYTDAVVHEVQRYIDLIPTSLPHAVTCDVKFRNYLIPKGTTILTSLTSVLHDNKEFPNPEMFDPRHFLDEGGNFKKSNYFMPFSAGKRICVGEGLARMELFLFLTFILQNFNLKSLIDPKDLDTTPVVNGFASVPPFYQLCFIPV
# Chain of Cytochrome P450 2C9 (Homo sapiens) (P11712 whole entry, looked up): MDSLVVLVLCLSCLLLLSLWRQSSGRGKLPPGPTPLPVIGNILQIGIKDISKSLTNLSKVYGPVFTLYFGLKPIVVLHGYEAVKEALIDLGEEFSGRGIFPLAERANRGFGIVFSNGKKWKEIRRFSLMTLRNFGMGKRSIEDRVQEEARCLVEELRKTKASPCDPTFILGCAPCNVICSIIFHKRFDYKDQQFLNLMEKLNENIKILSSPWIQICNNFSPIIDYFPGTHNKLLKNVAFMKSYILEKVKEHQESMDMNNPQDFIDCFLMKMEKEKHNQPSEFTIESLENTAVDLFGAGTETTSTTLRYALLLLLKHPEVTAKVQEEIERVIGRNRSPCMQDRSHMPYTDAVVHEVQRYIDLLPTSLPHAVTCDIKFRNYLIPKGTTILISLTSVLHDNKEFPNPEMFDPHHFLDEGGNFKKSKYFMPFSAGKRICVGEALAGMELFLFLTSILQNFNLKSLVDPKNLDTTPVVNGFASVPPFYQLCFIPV
# Chain of Voltage-gated inwardly rectifying potassium channel KCNH2 (Homo sapiens) (Q12809 whole entry, looked up): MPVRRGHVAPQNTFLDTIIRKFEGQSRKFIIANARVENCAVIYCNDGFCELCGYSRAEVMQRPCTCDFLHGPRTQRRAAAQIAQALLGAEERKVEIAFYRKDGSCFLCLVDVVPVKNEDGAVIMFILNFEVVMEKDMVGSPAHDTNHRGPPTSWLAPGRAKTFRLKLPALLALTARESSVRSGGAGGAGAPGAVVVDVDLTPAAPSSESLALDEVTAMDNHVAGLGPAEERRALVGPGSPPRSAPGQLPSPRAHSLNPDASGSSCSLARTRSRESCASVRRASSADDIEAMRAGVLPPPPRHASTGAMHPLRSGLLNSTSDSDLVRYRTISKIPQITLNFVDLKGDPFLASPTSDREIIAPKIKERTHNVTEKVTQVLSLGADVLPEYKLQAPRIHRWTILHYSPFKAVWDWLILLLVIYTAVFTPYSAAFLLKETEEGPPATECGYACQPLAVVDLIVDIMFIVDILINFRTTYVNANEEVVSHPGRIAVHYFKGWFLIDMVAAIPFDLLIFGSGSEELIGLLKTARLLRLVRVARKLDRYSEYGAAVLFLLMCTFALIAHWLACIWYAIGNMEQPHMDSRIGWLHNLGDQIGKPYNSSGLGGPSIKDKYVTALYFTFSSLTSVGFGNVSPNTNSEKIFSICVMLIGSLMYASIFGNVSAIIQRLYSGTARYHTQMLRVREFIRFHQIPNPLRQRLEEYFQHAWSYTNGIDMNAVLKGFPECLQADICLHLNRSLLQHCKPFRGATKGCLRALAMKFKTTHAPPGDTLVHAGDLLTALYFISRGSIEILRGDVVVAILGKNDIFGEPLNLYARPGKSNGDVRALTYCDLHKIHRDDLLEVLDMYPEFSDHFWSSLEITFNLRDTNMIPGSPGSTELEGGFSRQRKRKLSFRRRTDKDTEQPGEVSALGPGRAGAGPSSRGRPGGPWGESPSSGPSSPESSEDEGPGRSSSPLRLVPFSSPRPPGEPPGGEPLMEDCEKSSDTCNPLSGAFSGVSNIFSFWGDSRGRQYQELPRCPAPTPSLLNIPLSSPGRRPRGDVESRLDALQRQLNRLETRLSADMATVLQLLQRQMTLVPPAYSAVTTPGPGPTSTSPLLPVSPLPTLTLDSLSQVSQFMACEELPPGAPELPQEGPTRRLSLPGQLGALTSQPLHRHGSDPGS
# Chain of Nuclear receptor subfamily 1 group I member 2 (Rattus norvegicus) (Q9R1A7 whole entry, looked up): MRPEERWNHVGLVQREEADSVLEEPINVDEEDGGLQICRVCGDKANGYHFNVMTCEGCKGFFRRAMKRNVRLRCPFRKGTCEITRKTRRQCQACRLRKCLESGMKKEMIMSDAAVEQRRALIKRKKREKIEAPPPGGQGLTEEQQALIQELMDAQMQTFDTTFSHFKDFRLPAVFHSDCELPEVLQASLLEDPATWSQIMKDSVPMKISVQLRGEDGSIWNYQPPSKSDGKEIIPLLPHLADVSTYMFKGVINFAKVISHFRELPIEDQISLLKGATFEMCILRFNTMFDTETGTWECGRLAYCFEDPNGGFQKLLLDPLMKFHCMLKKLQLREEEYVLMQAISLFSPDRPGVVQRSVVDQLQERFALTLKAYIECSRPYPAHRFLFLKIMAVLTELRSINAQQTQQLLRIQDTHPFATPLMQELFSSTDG
SMILES,Potency [1],Potency [2],Potency [3],Potency [4],Potency [5],Potency [6],Potency [7],Potency [8],Potency [9],Potency [10],Potency [11],Potency [12],Potency [13],Potency [14],max activation [15] [%]
Cc1c(C)c2c(c(C)c1OC(=O)CCC(=O)O)CC[C@@](C)(CCC[C@H](C)CCC[C@H](C)CCCC(C)C)O2,inactive,inactive,inactive,inactive,19.5 µM (active),inactive,inactive,inactive,inactive,inactive,–,–,–,–,–
Cc1[nH]nc2c1N=C(c1ccccc1Cl)c1cc([N+](=O)[O-])ccc1N2,13.7 µM (active),17.2 µM (active),21.7 µM (active),19.3 µM (active),6.11 µM (active),–,–,–,17.8 µM (active),15.9 µM (active),19.3 µM (active),63.3 µM (active),8.71 µM (active),3.99 µM (active),–
CCCCN(CCCC)C(=O)N(CCCC)CCCC,inactive,inactive,inactive,inactive,inactive,–,–,–,inactive,inactive,inactive,–,–,5.03 µM (active),–
O=C1CCCc2c1cc1ccc3cccc4ccc2c1c34,inactive,inactive,inactive,inactive,17.4 µM (active),–,–,inactive,18.1 µM (active),5.71 µM (active),–,0.321 µM (active),inactive,9.05 µM (active),–
Nc1ccccc1O,60.3 µM (active),inactive,24 µM (active),inactive,13.5 µM (active),–,–,31.3 µM (active),19.7 µM (active),27.9 µM (active),–,15.7 µM (active),–,31.3 µM (active),–
O=C1c2c(O)ccc(Nc3ccc(CCO)cc3)c2C(=O)c2c([N+](=O)[O-])ccc(O)c21,43.3 µM (active),inactive,54.5 µM (active),inactive,–,–,–,–,39.9 µM (active),10 µM (active),54.5 µM (active),–,–,31.7 µM (active),–
COc1ccc(CN2CCN(C(c3ccc(F)cc3)c3ccc(F)cc3)CC2)c(OC)c1OC,26.6 µM (active),inactive,26.6 µM (active),inactive,–,–,inactive,4.9 µM (active),–,11 µM (active),26.6 µM (active),inactive,–,–,-8.37
Cc1onc(-c2c(Cl)cccc2Cl)c1C(=O)N[C@@H]1C(=O)N2[C@@H]1SC(C)(C)[C@@H]2C(=O)O,inactive,inactive,inactive,inactive,inactive,–,–,–,–,13.8 µM (active),inactive,inactive,inactive,–,–
C=C(C)C(=O)OCC(O)COc1ccc(C(C)(C)c2ccc(OCC(O)COC(=O)C(=C)C)cc2)cc1 (centres undefined),inactive,inactive,54.5 µM (active),inactive,27.3 µM (active),–,–,39.9 µM (active),7.1 µM (active),3.99 µM (active),–,–,–,inactive,–
CCN(C(=O)N(CC)c1ccccc1)c1ccccc1,inactive,inactive,inactive,inactive,30.6 µM (active),–,–,inactive,7.96 µM (active),7.1 µM (active),–,inactive,–,–,–
CCCCc1oc2ccc(NS(C)(=O)=O)cc2c1C(=O)c1ccc(OCCCN(CCCC)CCCC)cc1,18.8 µM (active),18.8 µM (active),16.8 µM (active),inactive,–,–,–,11 µM (active),9.77 µM (active),–,26.6 µM (active),inactive,0.848 µM (active),inactive,–
O=Cc1cc(O)ccc1Br,inactive,inactive,inactive,inactive,–,–,–,–,36.1 µM (active),–,inactive,36.1 µM (active),inactive,inactive,–
CCC(C)Nc1ccc(NC(C)CC)cc1 (centres undefined),12.4 µM (active),inactive,17.6 µM (active),inactive,–,–,–,2.88 µM (active),1.82 µM (active),5.12 µM (active),27.8 µM (active),–,–,8.12 µM (active),–
[Cl][Au]([Cl])[Cl],13.7 µM (active),inactive,24.3 µM (active),inactive,–,–,–,–,–,–,68.6 µM (active),–,inactive,–,–
CCCCC(CC)CN=C(N)NC(N)=NCCCCCCN=C(N)NC(N)=NCC(CC)CCCC (centres undefined),16.8 µM (active),inactive,16.8 µM (active),inactive,inactive,inactive,inactive,1.23 µM (active),17.4 µM (active),17.4 µM (active),–,32.3 µM (active),inactive,–,-27.3
CN(C)[C@@H]1C(=O)C(C(N)=O)=C(O)[C@@]2(O)C(=O)C3=C(O)c4c(O)ccc(Cl)c4[C@@H](O)[C@H]3C[C@@H]12,inactive,inactive,inactive,inactive,inactive,inactive,inactive,inactive,–,–,–,inactive,inactive,inactive,–
CCC1=C[C@@H]2CN(C1)Cc1c([nH]c3ccccc13)[C@@](C(=O)OC)(c1cc3c(cc1OC)N(C)[C@H]1[C@@](O)(C(=O)OC)[C@H](OC(C)=O)[C@]4(CC)C=CCN5CC[C@]31[C@@H]54)C2,13.3 µM (active),inactive,0.668 µM (active),inactive,–,–,8.91 µM (active),inactive,inactive,–,13.3 µM (active),inactive,6.74 µM (active),–,–
